# From PubChem BioAssay (EPA / NIEHS)
# Where “and” joins values, the source holds several entries; their conditions need not be identical. Equal values may be shown once. Calls of active or inactive are those of the source. Rule for the calls: active = hit-call score of the fitted dose curve at least 0.9, where 1 is the maximum; inactive = score below 0.9.
# Test: BSK_SAg_Proliferation: Cell Proliferation Assessment in the BioMAP Diversity Plus: SAg Assay (AID 2283095)
# Conditions: primary human HUVEC with PBMC
# Protocol: BSK_SAg is a cell-based, multiplexed-readout assay that uses umbilical vein endothelium and peripheral blood mononuclear cells, a human vascular primary cell co-culture, with measurements taken at 24 hours after chemical dosing in a 96-well plate.BSK_SAg_Proliferation is an assay component in the BSK_SAg assay. It measures protein content, a form of viability reporter, as detected with absorbance signals by Sulforhodamine staining technology. Data from the assay component BSK_SAg_Proliferation was analyzed into 1 assay endpoint. This assay endpoint, BSK_SAg_Proliferation, was analyzed with bidirectional fitting relative to DMSO as the negative control and baseline of activity. Using a type of viability reporter, measures of total protein for gain or loss-of-signal activity can be used to understand the viability at the cellular-level. Furthermore, this assay endpoint can be referred to as a secondary readout, because this assay has produced multiple assay endpoints where this one serves a viability function. To generalize the intended target to other relatable targets, this assay endpoint is annotated to the cell cycle intended target family, where the subfamily is proliferation.
# The levels of cell surface (or secreted, indicated by the prefix "s") biomarker endpoints were measured by ELISA. Overt cytotoxicity to cells in confluent adherent cultures (all systems other than the BT system) was assessed by measuring total protein levels using sulforhodamine B (SRB) staining in parallel cultures at the time of biomarker measurements, indicated as SRB endpoints. For proliferation assays for adherent cell types, individual cell types are cultured at sub-confluence and relative cell numbers quantified by SRB staining at time points optimized for each system (48 h: 3C and CASM3C systems; 72 h: BT and HDF3CGF systems; 96 h: SAg system). SRB was performed by staining cells with 0.1% SRB after fixation with 10% TCA and reading wells at 560 nm.Viability and proliferation of PBMC (T cells) was quantified by Alamar Blue reduction for the SAg and BT systems. For PBMC viability (referred to as PBMC Cytotoxicity within the assay endpoint names), cells were plated (75,000/well in a 96-well plate) and then chemical samples added for 1 h before addition of activators, SEB and TSST-1 (20 ng/mL final concentration each). Cells were incubated for 90 h. Then, Alamar Blue (20 uL/well) (Invitrogen, Cat DAL1100) was added for 6 h, and the plates were read with a fluorescence microplate reader at 546/580 nm (excitation/emission). For PBMC proliferation, cells were plated and activated as above but incubated for only 16 h prior to addition of Alamar Blue. Plates were read after 6 h.
SMILES,outcome,AC50
OCCCl,inactive,
C[N+](C)(C)CC1CO1 (stereo not given),inactive,
OCCOCCO,inactive,
C[C@]12C=CC3=C4CCC(=O)C=C4CC[C@H]3[C@@H]1CC[C@@H]2O,inactive,
CC(C)COC(=O)c1ccccc1C(=O)OCC(C)C,,30.3 µM (active)
CC(C)N(Cc1ccccc1)C(=O)C(C)(C)C,inactive,
ClCCOCCCl,inactive,
CCCCC(CC)COC(=O)c1ccc(C(=O)OCC(CC)CCCC)c(C(=O)OCC(CC)CCCC)c1 (stereo not given),inactive,
O=[N+]([O-])c1ccc(Oc2ccc(Cl)cc2Cl)cc1,,32 µM (active)
Clc1ccc(C(c2ccc(Cl)cc2)C(Cl)Cl)cc1,,11.4 µM (active)
O=C(N[C@H](c1ccccc1)[C@@H]1CN2CCC1CC2)c1c(Cl)ccc(C(F)(F)F)c1Cl,,29.7 µM (active)
Clc1ccccc1Cl,inactive,
OCCCBr,inactive,
CCCCCCCCn1sccc1=O,,1.76 µM (active)
[O-][Cl+]O,inactive,
CO[C@@H]1[C@H](OC(=O)NC(=O)CCl)CC[C@]2(CO2)[C@H]1[C@@]1(C)O[C@@H]1CC=C(C)C,,2.45 µM (active)
Cc1ccc(N)cc1,inactive,
COC(=O)Nc1nc2ccccc2[nH]1,,11.2 µM (active)
CC(C)(C)OOC(=O)c1ccccc1,inactive,
COC(=O)c1ccccc1N,inactive,

SMILES,outcome,AC50
c1ccc2c(c1)oc1ccccc12,inactive,
c1ccc(C2CO2)cc1 (stereo not given),inactive,
ClC1=C(Cl)C2(Cl)C3C(Cl)C=CC3C1(Cl)C2(Cl)Cl (stereo not given),,10.9 µM (active)
O=C(O)C1C2CCC(O2)C1C(=O)O (stereo not given),,18.6 µM (active)
CCCCCOC(=O)c1ccccc1C(=O)OCCCCC,,31.9 µM (active)
CCCCCCCCCCCCCN1CC(C)OC(C)C1 (stereo not given),inactive,
O=P(OCCCl)(OCCCl)OCCCl,inactive,
Cn1cc(-c2ccccc2)c(=O)c(-c2cccc(C(F)(F)F)c2)c1,inactive,
CNC(=O)Oc1cccc2c1OC(C)(C)C2,inactive,
[Cl-].[Cl-].[Hg+2],,22.7 µM (active)
CCN(CC)CCO,inactive,
CCNS(=O)(=O)C(F)(F)C(F)(F)C(F)(F)C(F)(F)C(F)(F)C(F)(F)C(F)(F)C(F)(F)F,,19.3 µM (active) and 45 µM (active) and 23.6 µM (active)
O=C(Oc1ccc(Br)cc1)N1CCN2CCC1CC2,inactive,
O=C1CCCO1,inactive,
c1ccc(N=Nc2ccccc2)cc1,inactive,
CCN(CC)N=O,inactive,
CCCCCCCCOC(=O)c1ccc(C(=O)OCCCCCCCC)c(C(=O)OCCCCCCCC)c1,inactive,
c1ccc(NNc2ccccc2)cc1,inactive,
Cc1cccc(N)c1N,inactive,
CCCSC(=O)N(CCC)CCC,inactive,
